Measurements taken from PubChem BioAssay AID1376 (SRMLSC, 2008).
The campaign covered roughly 220,000 compounds. About 530 (0.24%) were called active. Rule as the data show it: active = inhibition above about 13%; inconclusive = no clear call, values can overlap the other calls; inactive = below that. The sample as a whole holds a higher share of actives than the screen did. Measured potencies and affinities stand elsewhere.

molecular target: Bifunctional protein GlmU (Mycobacterium tuberculosis (strain ATCC 25618 / H37Rv)) (UniProt P9WMN3); assay: inhibition of mycobacterial GlmU enzyme – biochemical, glucosamine-1-phosphate acetyltransferase (AID 1376);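 also: 0% = complete reaction with vehicle and 100% = reaction without substrate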; details: M. tuberculosis GlmU acetyltransferase enzyme assay; stronger effect = higher value;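 tested at 30 µM in the primary screen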
Sequence (P9WMN3 whole entry, looked up): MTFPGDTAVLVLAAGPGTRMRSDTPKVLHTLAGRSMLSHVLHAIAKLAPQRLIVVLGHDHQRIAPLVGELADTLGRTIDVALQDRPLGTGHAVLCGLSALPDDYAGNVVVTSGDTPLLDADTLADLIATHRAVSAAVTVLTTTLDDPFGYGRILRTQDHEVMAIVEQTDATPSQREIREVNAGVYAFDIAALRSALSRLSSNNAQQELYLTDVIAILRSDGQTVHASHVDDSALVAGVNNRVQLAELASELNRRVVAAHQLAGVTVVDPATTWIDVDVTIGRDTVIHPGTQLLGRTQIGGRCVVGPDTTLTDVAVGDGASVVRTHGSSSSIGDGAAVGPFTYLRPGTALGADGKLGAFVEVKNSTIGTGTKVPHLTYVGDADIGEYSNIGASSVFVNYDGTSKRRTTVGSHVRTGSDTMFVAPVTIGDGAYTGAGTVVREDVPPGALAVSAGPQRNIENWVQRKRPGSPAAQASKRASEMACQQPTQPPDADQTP

Row | SMILES | inhibition
1 | O=[N+]([O-])c1c(Nc2ccccn2)cc(Cl)c2nonc12 | -2.44% (inactive)
2 | Cc1ccc2c(c1)C(c1ccccc1)C(=O)O2 (stereo not drawn) | 2.36% (inactive)
3 | C#CCOc1ccc2c(C)cc(=O)oc2c1 | 13.2% (active)
4 | N#Cc1c(N2CCCCC2)nc(N)c2c(N)nc(SCC(=O)O)cc12 | 13.1% (active)
5 | Cc1cccc(N2C(=O)C(O)=C(C(=O)c3cccs3)C2c2ccc(Cl)cc2)n1 (stereo not drawn) | 3.09% (inactive)
6 | CCOc1ccc(S(=O)(=O)N2CCN(C(=S)NC3CC3)CC2)cc1 | 4.79% (inactive)
7 | Cn1cnc([N+](=O)[O-])c1Cl | 2.48% (inactive)
8 | Cc1cccc(Cn2c(N3CCc4ccccc4C3)nc3c2c(=O)[nH]c(=O)n3C)c1 | 2.16% (inactive)
9 | Cc1cc(NC(=O)c2cc(-c3ccc(C)s3)nc3ccccc23)no1 | 2.43% (inactive)
10 | CCCC(=O)OCCNc1cc(Sc2nc3ccccc3[nH]2)c2nonc2c1[N+](=O)[O-] | 9.67% (inactive)
11 | CC(=O)N1C(Nc2ccc(Cl)cc2)CCN1c1ccccc1 (stereo not drawn) | 13.2% (active)
12 | COc1ccc(S(=O)(=O)N2CCOCC2)cc1NC(=O)COC(=O)c1ccc(C)s1 | 0.67% (inactive)
13 | COc1ccc(NCN2C(=O)C3C4C=CC(C4)C3C2=O)cc1 (stereo not drawn) | 0.26% (inactive)
14 | CCOc1cccc(C(=O)N(Cc2ccc(F)cc2)C2CCS(=O)(=O)C2)c1 (stereo not drawn) | 3.65% (inactive)
15 | Cc1ccc(-n2c(C)cc(C(=O)CSc3n[nH]c(N)n3)c2C)cc1 | -7.08% (inactive)
16 | CCc1nc2ccccc2[nH]1 | -1.65% (inactive)
17 | OCC#CC[N+]1(CC#Cc2ccccc2)CCOCC1 | -6.73% (inactive)
18 | COc1ccc(NC(=O)Nc2ccccn2)cc1OC | 5.35% (inactive)
19 | CCc1ccc(OCC(=O)c2c(O)c3ccccc3oc2=O)cc1 | -0.96% (inactive)
20 | O=C(O)c1c2c(nc3ccccc13)/C(=C/c1ccc(O)cc1)CCC2 | -1.41% (inactive)
21 | O=C(O)C(Cc1ccccc1)N1C(=O)/C(=C/C=C/c2ccco2)SC1=S (stereo not drawn) | 26.9% (active)
22 | COc1ccc(C2C=C(c3ccc(Br)s3)Nc3ncnn32)cc1OC (stereo not drawn) | 14.2% (active)
23 | C=CCn1c(Sc2ncc([N+](=O)[O-])s2)n[nH]c1=O | 7.87% (inactive)
24 | CCCOP(=O)(c1ccccc1)c1ccccc1 | 0.12% (inactive)
25 | CCC1NC(=S)N(C2CCCCC2)C1=O (stereo not drawn) | -5.8% (inactive)

Row | SMILES | inhibition
26 | C=CCN(CC=C)Cc1c(O)ccc2c1oc(=O)c1ccccc12 | -2.23% (inactive)
27 | COC(=O)CCN(C(=O)c1ccc([N+](=O)[O-])cc1)c1ccccn1 | 13.6% (active)
28 | CCOC(=O)c1c(C)[nH]c(C(=O)CSc2nc3ccccc3o2)c1C | -3.5% (inactive)
29 | Cn1cnc([N+](=O)[O-])c1S(=O)(=O)c1cccc(Cl)c1 | 14.8% (active)
30 | COc1ccc(NC(=O)C2=C(C)Nc3nc(CCCO)nn3C2c2ccc(OC)c(OC)c2)cc1 (stereo not drawn) | 6.23% (inactive)
31 | O=C(CCN1C(=O)c2ccccc2C1=O)NC(=S)Nc1ccccc1 | 2.69% (inactive)
32 | COc1ccc(-n2c(SCC(=O)NCCCN3CCCC3=O)nnc2C(C)N2CCCCC2)cc1 (stereo not drawn) | -0.73% (inactive)
33 | CCCNc1nc(C)nc2c1cnn2CCc1ccccc1 | 1.42% (inactive)
34 | O=C(c1cc(-c2ccc(Cl)cc2)on1)N1CCOCC1 | 3.17% (inactive)
35 | COc1ccc(OC)c(NC(=O)NC2(C(F)(F)F)Oc3ccccc3O2)c1 | -3.98% (inactive)
36 | CCCCN(CCCC)CCNC(=O)CNC(=O)c1cccs1 | 2.63% (inactive)
37 | O=C(Nc1ccc(N2CCOCC2)cc1)c1ccc2nc(-c3ccco3)c(-c3ccco3)nc2c1 | 10.1% (inactive)
38 | O=C(Cn1cnc2c(nnn2Cc2ccc(F)cc2)c1=O)N1CCCc2ccccc21 | -5.31% (inactive)
39 | COc1ccc(CNC(=O)COC(=O)c2c[nH]c(=O)[nH]c2=O)cc1OC | -0.09% (inactive)
40 | Cc1ccccc1C(=O)N1CCN(c2ccc(NC(=O)c3ccc4c(c3)OCO4)cc2)CC1 | -4.66% (inactive)
41 | O=C(NCCc1ccccn1)c1cccc(S(=O)(=O)N2CCc3ccccc32)c1 | 2.85% (inactive)
42 | CCOc1cccc(NC(=O)/C(C#N)=C/c2cccnc2)c1 | 13.3% (active)
43 | COC(=O)c1cc(Cl)nc2ccccc12 | 5.71% (inactive)
44 | Cc1ccc(S(=O)(=O)Nn2c(O)c(C=C3N=c4ccccc4=N3)sc2=S)cc1 | 0.22% (inactive)
45 | N#C/C(=C\c1ccc(Sc2ccccc2)o1)c1nc2ccccc2[nH]1 | -4.05% (inactive)
46 | COCCNC(=O)[C@H]1C[C@@H]1[C@H](NP(=O)(c1ccccc1)c1ccccc1)c1ccccc1 | 0.38% (inactive)
47 | CC(=O)Nc1ccc(NS(=O)(=O)c2ccc(Cl)c(C(=O)O)c2)cc1 | -0.86% (inactive)
48 | CCn1c(-c2csc(C(C)C)c2)n[nH]c1=S | 14.3% (active)
49 | Cc1ccccc1Nc1nc(N)nc(COC(=O)c2ccccc2)n1 | 6.9% (inactive)
50 | Fc1ccc(N2CCN(c3ncnc4nc[nH]c34)CC2)cc1 | 4.66% (inactive)

Row | SMILES | inhibition
51 | Cc1csc(SCC(=O)N(C)CC(=O)Nc2ccc(F)cc2)n1 | -5.2% (inactive)
52 | COc1ccc(C2NC(=S)NC(C)=C2C(=O)Nc2ccccn2)cc1 (stereo not drawn) | 2.34% (inactive)
53 | COC(=O)CCC(=O)NC(=S)Nc1ccccc1F | -2.07% (inactive)
54 | CC(C)Oc1ccc(C(=O)N2CCCC2C(=O)O)cc1 (stereo not drawn) | 1.48% (inactive)
55 | Cc1c(-c2ccco2)[n+](=O)c2c(n1[O-])CCCCC2 | 3.97% (inactive)
56 | O=C(NCCCn1ccnc1)C1CC(c2ccccc2Cl)=NO1 (stereo not drawn) | -2.77% (inactive)
57 | Oc1ccc(N=Nc2ccc(Br)cc2)c(O)c1 | 7.96% (inactive)
58 | CC12CC(NC(=O)N1c1ccc(C(=O)N3CCN(c4ccc(F)cc4)CC3)cc1)c1ccccc1O2 (stereo not drawn) | -2.33% (inactive)
59 | O=C(O)c1cc(-c2ccc(/C=C3/SC(=S)N(Cc4ccccc4)C3=O)o2)ccc1Cl | 17% (inactive)
60 | CCC1=C(OC(=O)N(CC)CC)N2C(=O)OC(=NCC3CC3)[C@]2(C)[C@H]2C1=CC[C@H]1C(=O)N(CC)C(=O)[C@H]12 | 1.38% (inactive)
61 | O=C(/C=C/c1ccco1)Nc1ccc(Oc2ccc(Cl)cc2)cc1 | 2.3% (inactive)
62 | O=C(COC(=O)/C=C/c1ccccc1[N+](=O)[O-])NC1CCS(=O)(=O)C1 (stereo not drawn) | 6.21% (inactive)
63 | CCC(=O)N1CCc2cc(Br)cc(S(=O)(=O)CCC(=O)N(CC)CC)c21 | -2.77% (inactive)
64 | Cc1c(F)cccc1NS(=O)(=O)c1ccc2c(c1)NC(=O)CO2 | -2.89% (inactive)
65 | Cc1ccc2nc(-c3ccc(NC(=O)CSCC(=O)O)cc3)sc2c1 | 4.5% (inactive)
66 | CC(=O)Nc1ccc(NC(=O)CCCSc2nc3ccccc3[nH]2)cc1 | -7.79% (inactive)
67 | O=C1c2cccc(Sc3ccccc3)c2C(=O)c2c(Sc3ccccc3)cccc21 | 14.2% (active)
68 | Cc1csc(N/N=C/c2ccc(O)c([N+](=O)[O-])c2)n1 | 13.8% (active)
69 | COc1cc(NC(=O)c2cccc(COCC(F)(F)C(F)F)c2)cc(OC)c1OC | -1.01% (inactive)
70 | C=CCc1cc(/C=C/c2nc(O)c([N+](=O)[O-])c(=O)[nH]2)cc(OC)c1O | 14.5% (active)
71 | COc1cc2c(cc1OC)C(SC)=NC1(CCCC1)C2 | 2.45% (inactive)
72 | Cn1nc(C(F)(F)F)c2cc(C(=O)O)sc21 | 0.57% (inactive)
73 | Cc1ccccc1OCC(O)Cn1c(Br)nc2c1c(=O)[nH]c(=O)n2C (stereo not drawn) | 1.77% (inactive)
74 | COc1cc2c(cc1OC)C(c1ccccc1O)N(C1CC(=O)N(c3ccccc3)C1=O)CC2 (stereo not drawn) | 2.68% (inactive)
75 | Cc1cc(C)c(NC2=NS(=O)(=O)c3ccccc32)c(C)c1 | 0.24% (inactive)

Row | SMILES | inhibition
76 | O=C(O)c1cccc(-n2cccc2/C=C2/NC(=O)N(Cc3ccccc3F)C2=O)c1 | 7.3% (inactive)
77 | O=C1c2ccccc2S(=O)(=O)c2cc(C(=O)N3CCN(C(=O)c4ccccc4)CC3)ccc21 | -2.8% (inactive)
78 | CC(C)CNC(CC(=O)Nc1cccc([N+](=O)[O-])c1)C(=O)O (stereo not drawn) | 0.89% (inactive)
79 | COc1ccc(Nc2ccccc2C(=O)O)cc1 | -1.06% (inactive)
80 | Cc1ccccc1C(=O)N1CCN(c2ccc([N+](=O)[O-])c(NCc3cccnc3)c2)CC1 | 14.5% (active)
81 | Cc1ccc(SCc2cc(=O)[nH]c(N3CCN(C)CC3)n2)cc1 | 2.83% (inactive)
82 | Cc1cc(C)c(C#N)c(SCC(=O)c2ccccc2)n1 | 2% (inactive)
83 | COc1cccc(N=Nc2c(=O)[nH]n3c(=O)cc(C)[nH]c23)c1 | 13% (active)
84 | Cc1ccc(NC(=O)C2c3ccccc3Oc3ccccc32)nc1 | -2.94% (inactive)
85 | COC(=O)c1cc(C#N)c(Oc2ccc(OC)cc2)nc1C | 8.02% (inactive)
86 | O=C(NCc1ccncc1)C(=O)C1C(=O)Nc2ccccc21 (stereo not drawn) | -1.35% (inactive)
87 | O=C(O)c1cc(S(=O)(=O)Nc2ccc(N3CCCCC3)cc2)ccc1Cl | 14.1% (active)
88 | O=C(CC1Sc2ccccc2NC1=O)Nc1cccc(-c2nnc3n2CCCCC3)c1 (stereo not drawn) | 14.3% (active)
89 | COc1ccc(/C=C/C(=O)C2CC2)cc1COc1cccc(C)c1C | 1.77% (inactive)
90 | O=c1cc[nH]c2c(C(F)(F)F)cccc12 | 2.39% (inactive)
91 | CCN(CC)c1ccc(/C=C2/C(=O)NC(=O)N(Cc3ccco3)C2=O)cc1 | -0.51% (inactive)
92 | CCOC(=O)COc1cnc2ccccc2n1 | 1.75% (inactive)
93 | O=C1CC(c2ccccc2)Cc2nc3nc(C(F)(F)F)nn3cc21 (stereo not drawn) | 2.78% (inactive)
94 | CC1CCN(c2nnc(-c3ccccc3)c3ccccc23)CC1 | 0.97% (inactive)
95 | O=c1c2c([nH]c3ccccc13)CCCCC2 | 5.9% (inactive)
96 | Cc1cccc(NC(=O)c2ccc(COc3ccc4ccccc4c3)o2)n1 | -0.95% (inactive)
97 | COc1ccc2c(c1)c(C(=O)CN1CCC3(CC1)OCCO3)c(C)n2C | 13% (active)
98 | O=C(c1ccc2c(c1)OCCO2)N1CCN(c2ccc([N+](=O)[O-])cc2)CC1 | -4.31% (inactive)
